Results published in PubChem BioAssay AID624172 (National Center for Advancing Translational Sciences (NCATS), 2012).
Screen size: about 380,000 compounds; about 25 (0.007%) were called active. Calls follow the shape of the dose curve; as a rule, active = well fitted activation curve with a large enough effect; inconclusive = small, poorly fitted or top-dose-only effect; inactive = no such curve, though single readings can be large or run the other way. These entries were drawn from the full list.

Each compound was assayed against Glucagon-like peptide 1 receptor (Homo sapiens) (UniProt P43220) (assay: qHTS of GLP-1 Receptor Agonists). Conditions: HEK293 GLP-1R CRE-luciferase, luminescence, 4-6 h, cells express a hypersensitive GLP-1R form; series mostly up to 45.6 µM; activation: at the top concentration.
Source text: The overall goal of this project was to develop a novel assay for discovering small molecule ligands for class B1 G protein-coupled receptors (GPCRs). Very few agonists (or inverse agonists) with generally weak activity for this entire group of physiologically important receptors are known to date. To establish proof-of-principle that this critical bottleneck can be overcome with a suitable screening approach, our studies focused on the class B1 receptor for glucagon-like peptide-1 (GLP-1R), a potential therapeutic target for diabetes and neurodegenerative disease.
The assay was developed in a "mix and measure" format using a cell-based functional readout. Toward this goal, stably transfected HEK293 cell clones were established that co-express (i) a cAMP-responsive luciferase reporter gene, and (ii) GLP-1Rs that upon ligand interaction either stimulate (agonists) or inhibit (inverse agonists) luciferase activity. In different cell lines to be used for screening, expressed GLP-1Rs are specifically optimized for high sensitivity detection of either weak agonists (hypersensitive receptor) or inverse agonists (constitutively active receptor mutant). In addition, control cell lines were developed that express either the cAMP-responsive reporter gene without recombinant GLP-1Rs (enabling initial exclusion of GLP-1R independent effects of candidate probes), or the reporter gene together with wild type GLP-1Rs (for confirmation of probe activity at this receptor), or the reporter gene in combination with the constitutively active orphan receptor GPR119 (enabling initial exclusion of GLP-1R independent inhibitory effects of candidate inverse agonists).
To that end, this assay was optimized for 1536-well format and screened against the MLSMR.
NIH Molecular Libraries Probe Production Network [MLPCN]
NIH Chemical Genomics Center [NCGC]
PI Name: Martin Beinborn, Tufts Medical Center
In a white solid 1536-well plate, 6 uL of cells are dispensed in DMEM without phenol red, 10% Nu serum, and 1% pen-strep medium. The plates are then incubated for 12 hours at 37 deg C at 5% CO2 before 23 nL of compounds are added. After a 4-6 hr incubation at37 deg C and 5% CO2, 3 uL of detection reagent are added and after a 12 min incubation at RT, a luminescent read is obtained on the ViewLux.
Also: % of control where 0% means no effect.

Chain of Glucagon-like peptide 1 receptor (Homo sapiens) (P43220 whole entry, looked up): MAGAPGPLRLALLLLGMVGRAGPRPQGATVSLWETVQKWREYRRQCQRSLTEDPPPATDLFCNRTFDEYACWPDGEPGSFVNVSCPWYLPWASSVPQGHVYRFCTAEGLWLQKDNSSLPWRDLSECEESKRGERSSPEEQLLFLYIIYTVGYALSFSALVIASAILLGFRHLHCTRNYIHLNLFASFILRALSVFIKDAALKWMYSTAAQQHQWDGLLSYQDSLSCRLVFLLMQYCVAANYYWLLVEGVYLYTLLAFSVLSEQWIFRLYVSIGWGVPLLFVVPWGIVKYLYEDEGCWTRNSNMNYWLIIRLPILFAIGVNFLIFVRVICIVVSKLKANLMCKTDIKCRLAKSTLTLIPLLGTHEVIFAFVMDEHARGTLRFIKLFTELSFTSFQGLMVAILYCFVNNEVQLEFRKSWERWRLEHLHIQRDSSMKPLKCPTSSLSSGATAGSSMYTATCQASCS

activation, inactive:
COc1ccc2[nH]c3c(c2c1)CCN(C(=O)CCC1CCCC1)C3c1ccc(F)cc1 (stereo not drawn) 0.944%, Nc1ccccc1N 1.01% [at 96 µM], NNc1nnc(Cc2ccncc2)c2ccccc12 -3.34%, CC(=O)OCC(=O)[C@@]1(O)CC[C@@H]2[C@H]3CCC4=CC(=O)C=C[C@]4(C)[C@]3(F)[C@@H](O)C[C@@]21C -1.89% [at 19.8 µM], CCC(CC)C(=O)N1CCc2cc(OC)c(OC)cc2C1COc1ccc(F)cc1 (stereo not drawn) 18.6%, CCC[C@H]1C(=O)N2C(N(C)C)=Nc3ccc(C)cc3N2C1=O 2.77% [at 19.8 µM], C=C1C(=CC=C2CCC[C@@]3(C)[C@@H]2CC[C@H]3[C@H](C)CCCC(C)C)C[C@@H](O)C[C@@H]1O 7.68%, O=C1C(c2[nH]c3ccccc3c2O)=Nc2ccccc21 17.2%, CC(=O)OC[C@H]1O[C@@H](O[C@H]2[C@H](O)[C@@H](OC(=O)c3ccccc3C(=O)O)[C@H](O)O[C@@H]2COC(C)=O)[C@H](O)[C@@H](OC(=O)c2ccccc2C(=O)O)[C@@H]1O 5.47%, COc1ccc(CNC(=O)c2cc3cccc(OC)c3oc2=O)cc1 -5.88%, O=C(C1CC1)N1CCc2cc(Br)cc(S(=O)(=O)N3CCN(c4ccccc4F)CC3)c21 0.0455%, O=C(O)CCC(=O)O -1.33%, COc1ccc(OC)c([C@H](O)CNC(=O)CN)c1 1.93% [at 19.8 µM], O=C(NC1CCCCC1)c1ccc2c(c1)N(Cc1ccc(Cl)cc1)C(=O)c1ccccc1S2=O (stereo not drawn) -3.48%, Cc1ccc(C)c(CN2C(=O)c3ccccc3S(=O)c3ccc(C(=O)N4CCOCC4)cc32)c1 (stereo not drawn) -0.515%, COc1ccc(S(=O)(=O)NCCSc2nnnn2-c2ccccc2)cc1 0.741%, CC(=O)OC1C([N+]2(C)CCCCC2)C[C@H]2C3CC[C@H]4C[C@H](OC(C)=O)C([N+]5(C)CCCCC5)CC4(C)C3CCC12C (stereo partly drawn) -1.14%, CCOC(=O)Cc1cccc(-c2cc(CCCCCCc3ccc(O[C@H]4O[C@H](COC(C)=O)[C@@H](OC(C)=O)[C@H](OC(C)=O)[C@@H]4OC(C)=O)c(-c4cccc(CC(=O)OCC)c4)c3)ccc2O[C@H]2O[C@H](COC(C)=O)[C@@H](OC(C)=O)[C@H](OC(C)=O)[C@@H]2OC(C)=O)c1 2.49%, O=C(CCn1c(=O)c2ccccc2n(Cc2ccc(Cl)cc2)c1=O)NCc1ccc2c(c1)OCO2 -0.608%, COc1ccc(-c2nc3ccccc3s2)cc1NC(=O)COc1ccccc1C 5.28%, CSc1ccc(C2C(C(=O)Nc3ccccc3)=C(C)Nc3nc4ccccc4n32)cc1 (stereo not drawn) 5.83%, O=C(O)[C@@H](S)[C@H](S)C(=O)O -4.55%, CCC(C)C1OC2(C=CC1C)CC1CC(C/C=C(/C)C(OC3CC(OC)C(OC4CC(OC)C(NC(C)=O)C(C)O4)C(C)O3)C(C)/C=C\C=C3\COC4C(O)C(C)=CC(C(=O)O1)C34O)O2 (stereo not drawn) -1.5%
